PNC assembly inh: High Content Assay for Compounds that inhibit the Assembly of the Perinucleolar Compartment | PC3M PTB-GFP, PNC prevalence imaging, 16 h; stronger effect = lower value | activity change (PNC), negative = inhibition, % at 10 µM | hit rate 3.1% among 140,000 | AID 2417, 2010;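 active = readout at or below -70, meaning at least 70% loss of cells showing the perinucleolar compartment, a nuclear body marking cancer cells; inconclusive = readout between -30 and a set limit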;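 note: plate controls were DMSO wells for no effect and camptothecin positive control wells for full effect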
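Read-out is percentage of cells bearing a perinucleolar compartment, from automated 20x imaging of fixed, Hoechst-stained PC3M PTB-GFP cells. Cells were seeded 4 h, then exposed 16 h to compound (23 nl of library stock) in duplicate plates.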
HPGD inh: qHTS Assay for Inhibitors of HPGD (15-Hydroxyprostaglandin Dehydrogenase); purified HPGD, NADH fluorescence kinetic, PGE2 substrate; Potency, µM, for the others: at the highest dose activity change, negative = inhibition, most hits filed as inhibitors; hit rate 4.3% among 150,000; AID 894, 2007; note: potency is the fitted concentration of half-maximal effect
Target sequence (P15428 whole entry, looked up): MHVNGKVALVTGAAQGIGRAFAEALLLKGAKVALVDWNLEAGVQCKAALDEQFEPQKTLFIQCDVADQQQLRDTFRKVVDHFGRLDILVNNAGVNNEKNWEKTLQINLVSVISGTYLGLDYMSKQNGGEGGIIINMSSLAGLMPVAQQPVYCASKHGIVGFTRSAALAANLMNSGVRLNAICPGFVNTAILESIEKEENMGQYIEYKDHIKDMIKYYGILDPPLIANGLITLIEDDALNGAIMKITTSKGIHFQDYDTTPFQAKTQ
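20 nM HPGD preincubated 15 min at room temperature with compound in 50 mM Tris-HCl pH 8, 0.01% Tween 20. Started with 1 mM NAD+ and 30 uM prostaglandin E2; NADH fluorescence (360/450 nm) read 5 times over 30-s intervals, last minus first.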
ALDH1A1 inh: qHTS Assay for Inhibitors of Aldehyde Dehydrogenase 1 (ALDH1A1); Purified ALDH1A1, NADH fluorescence, propionaldehyde substrate; Aldehyde dehydrogenase 1A1 (Homo sapiens), P00352; Potency, µM (series often up to 75.3 µM), for inactives: at the highest dose activity, negative = inhibition, hits mostly inhibitors; hit rate 7.3% among 220,000;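 note: potency is the fitted concentration of half-maximal effect; plate controls were no enzyme wells and a reference inhibitor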
Numbers without * were called inactive; u = inconclusive; x = not tested or not shown; [ ] = dose if it differs, or a comment. This is a sample that favours compounds with a hit; in the whole collection about 11% have one here. Unless noted, calls come from the whole dose curve; as a rule, active = well fitted inhibition curve with a large enough effect (not every such curve was filed as active); inconclusive = small, poorly fitted or top-dose-only effect, or another doubt; inactive = no such curve, though single readings can be large or run the other way. Unless noted, % is set by controls: 0 for no effect and ±100 for the full control effect.

SMILES	PNC assembly inh	HPGD inh	ALDH1A1 inh
CC(OC(=O)c1cc(-c2cccnc2)nc2ccccc12)C(=O)Nc1ccc2ccccc2c1 (stereo unspecified)	12	-6%	4%
O=c1[nH]c(=O)n(CCO)c2nnn(Cc3ccccc3)c12	u	28µM*	-9%
NC(=S)c1ncc(C(F)(F)F)cc1Cl	x	x	28µM*
O=C(Cc1ccccc1)NCC(=O)OCC(=O)c1cccc([N+](=O)[O-])c1	13	-5%	16%
CCC1(C(=O)O)NC(c2cc(OC)ccc2O)C2C(=O)N(Cc3ccccc3)C(=O)C21 (stereo unspecified)	34	-1%	9%
O=[N+]([O-])c1ccccc1S(=O)(=O)Oc1ccccc1/C=N/n1cnnc1	u	18µM*	-1%
Cc1cccc(N(CC(=O)N/N=C/c2cc([N+](=O)[O-])ccc2Cl)S(C)(=O)=O)c1C	2	-14%	u
C=CC[N+](C)(C)C/C(Cl)=C(\Cl)c1ccccc1	34	-2%	19%
COc1ccccc1C(=O)Nc1ccc2nc(SCC(=O)N(C)C)sc2c1	-114*	-5%	-8%
CCOc1ccc(S(=O)(=O)NCc2csc(C)n2)cc1	-91*	-9%	3%
COc1ccc(CCc2nnc(CCC(=O)NCCc3ncccc3C)o2)cc1	x	x	-3%
O=C1C[C@@H](O)[C@@H](O)[C@H]2[C@@H]3C(=O)N(C[C@@H]4CCCO4)C(=O)[C@@H]3CC[C@H]12	x	x	-1%[13.5 µM]
CN1CC(=O)NC1=NC(=O)C12CC3CC(CC(C3)C1)C2	-7	-10%	-4%
Cc1onc(-c2ccccc2Cl)c1C(=O)N1CCN(c2ccccc2)CC1	u	-12%	4%
C=CCNC(=S)N/N=C/c1ccc(C(F)(F)F)cc1	x	x	4%
Cc1ccc(S(=O)(=O)N/N=C(\c2ccccc2)c2cccnc2)cc1	x	x	6%
O=C(NNS(=O)(=O)c1ccc2ccccc2c1)c1cccnc1	u	4%	1%
COc1ccc(/C=N/n2c(SC)nnc2-c2ccccc2)c(OC)c1OC	-125*	u	u
CC1CCCC(C)N1/N=C/c1ccc(N(C)C)cc1 (stereo unspecified)	x	x	4µM*
O=C(COc1cccc2ccccc12)NNC(=O)c1cccs1	9	-7%	5%
O=C1NC(C(=O)O)=CC(c2ccc([N+](=O)[O-])cc2)N1 (stereo unspecified)	x	x	14µM*
COc1cccc(C(=O)Nc2cccc(C(=O)NCC(C)C)c2)c1	u	-7%	6%
OCC1O[C@@H](OC2C(O)C(CO)O[C@@]2(CO)O[C@@H]2OC(CO)C(O)C(O)C2O)C(O)C(O)C1O (stereo partly specified)	x	-6%	1%
CCOC(=O)c1c(-c2ccc(C)o2)csc1NC(=O)CN1CCOCC1	u	u	-13%
CCOc1ccc(Nc2ncnc3c2cnn3-c2ccccc2)cc1	13	-9%	-10%
SMILES	PNC assembly inh	HPGD inh	ALDH1A1 inh
CN(c1ccccc1)S(=O)(=O)c1ccc(NC(=S)NC(=O)c2ccccc2)cc1	45	-20%	10µM*
C=CC[C@@H]1C=C[C@H](O/N=C(\C)CCN2CCCCc3nc(C)c(C)cc32)[C@H](CO)O1	x	x	7%[13.5 µM]
CC(C)=C1C2CCC1C1C(=O)N(c3nc(-c4ccccc4)c(C)s3)C(=O)C21 (stereo unspecified)	42	-15%	u
COc1cccc2[nH]c3c(=O)n(CCN(C)C)cnc3c12	-87*	u	u
Cc1cc(/C=N/NC(=O)c2ccc(O)cc2)c(C)n1C1CC1	x	x	-6%
CNC(=S)NCC(O)c1ccc([N+](=O)[O-])cc1 (stereo unspecified)	x	x	1%
COC(=O)c1cc(NC(=S)NCc2ccc(Cl)cc2)cc(C(=O)OC)c1	u	-25%	11µM*
O=C(NC(=S)Nc1ccccc1)c1cc(-c2ccccc2)nc2ccccc12	u	20µM*	1.3µM*
C=C(C)[C@@H]1CCC2(C(=O)O)CC[C@]3(C)[C@H](CC[C@@H]4[C@@]5(C)CCC(=O)C(C)(C)[C@@H]5CC[C@]43C)[C@@H]12 (stereo partly specified)	-95*	-14%	8%
C=CCC1(C#N)C(SC)=NC2=C(C(=O)CC(C)(C)C2)C1c1ccc(Br)cc1 (stereo unspecified)	-7	-5%	-1%
CCC(=O)Nc1cccc(NC(=O)c2ccccc2Cl)c1	x	x	-4%
COc1ccc(CNC(=O)CSc2n[nH]c(C)c2[N+](=O)[O-])cc1	-23	-14%	2%
O=c1[nH]c(NCCCO)nc2c1C1(CCCC1)Cc1ccccc1-2	24	u	u
Cc1cccc(NC(=O)Cn2cnc3c(oc4nc5c(cc43)COC(C)(C)C5)c2=O)c1	17	-18%	4%
COC(=O)C(C)N1C(=O)S/C(=C\c2cc(C)n(-c3ccccn3)c2C)C1=O (stereo unspecified)	7	-26%	22µM*
CCOc1ccc(NC(=O)CSc2nnc(C34CC5CC(CC(C5)C3)C4)n2C)cc1	u	-18%	u
CC(=O)c1ccc(N2CCN(c3ccc(C(N)=O)cc3[N+](=O)[O-])CC2)cc1	x	x	4%
COc1ccc(CCn2c(=S)[nH]c3cc(C(=O)NCc4ccco4)ccc3c2=O)cc1OC	20	u	0.05µM*
CCN1C(=O)CC(N2CCN(c3ccc(Cl)cc3)CC2)C1=O (stereo unspecified)	24	-7%	-3%
Cc1ccc(S(=O)(=O)N/N=C/c2cn(C)nc2C)cc1	30	-1%	u
Cc1noc(C)c1CSc1nnc(-c2ccccc2)n1N	2	20µM*	10µM*
Cn1c(=O)c2c(ncn2CC2OCCO2)n(C)c1=O	x	-10%	3%
O=C(N/N=C/c1c[nH]c2ccccc12)c1[nH]c2ccc(Br)cc2c1-c1ccccc1	-112*	u	u
Nc1nc(CSC(=S)N2CCN(c3ccccc3)CC2)nc(Nc2ccc(F)cc2)n1	18	-24%	12%
O=C(Oc1ccccc1)N1CCC[C@@]2(CCN(c3ncccn3)C2)C1	x	-11%	u
SMILES	PNC assembly inh	HPGD inh	ALDH1A1 inh
C=CCN1C(=O)C2C3C=CC(C2C1=O)C1C2C(=O)N(CC=C)C(=O)C2C31 (stereo unspecified)	x	x	0.71µM*
COc1ccc(OCc2nnc(SCC(=O)N3c4ccccc4Sc4ccc(Cl)cc43)o2)cc1	16	-4%	u
Clc1ccc(C2=Nn3c(nnc3-c3n[nH]c4c3CCC4)SC2)cc1Cl	-25	-5%	-4%
COc1ccc(NC(=O)CCCC(=O)O)cc1Cl	x	x	3%
NC(N)=NCCC[C@H](NC(=O)[C@@H](N)Cc1ccc(O)cc1)C(=O)O	x	x	-8%
CCCCCN=Cc1c(C)[nH]n(-c2nc3ccccc3s2)c1=O	29	-11%	u
COc1nnnc2c1sc1nc(N3CCOCC3)c3c(c12)CC(C)(C)OC3	11	x	u
CC1=CC(=O)CC(C)(C)C1(O)/C=C/C(C)=C\C(=O)O (stereo unspecified)	x	0%	5%
COC(=O)C1CCN(C(=O)/C=C/c2ccccc2)CC1	-114*	-3%	-5%
CCC/C=N/NC(=O)c1ccccc1O	x	x	4%
CCOC(=O)c1ccc(NC(=O)COC(=O)Cc2csc(-c3ccccc3)n2)cc1	u	x	-4%
O=C(Nc1cccc(Cl)c1)N(Cc1nc2ccccc2c(=O)[nH]1)Cc1cccs1	-3	-3%	-2%
COc1ccc2[nH]c(C)c(CCN3C(=O)C4C5C=CC(C5)C4C3=O)c2c1 (stereo unspecified)	6	2%	13µM*
CC(=O)Nc1ccc(N)cc1	x	-1%	2%
CCOc1ccc(CC(=N)C2=C(O)CC(C)(C)CC2=O)cc1OCC	5	-2%	-2%
